# Data published in PubChem BioAssay (NCI).
# The panel holds about 83,000 compounds, 20% with a hit somewhere; the sample as a whole holds those more often.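 Method: cells in 96-well plates; compound added at one concentration; 48 h incubation; percent growth measured; values under 10 scored active.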 A number with no mark means an inactive call. The source made the active and inactive calls.
# Test system: UO-31 renal
# Experiment: NCI-60 one-dose screen, 48 h (100 = growth as untreated, 0 = no growth, -100 = all killed)
# Details: 10 µM unless noted
row,Structure (SMILES),growth
1,O=C1C=CC2(NN=C(c3ccccc3)N2c2ccc(Cl)cc2)c2cccc(O)c21 (centres undefined),28.2%
2,CNC(=O)c1ccc(Nc2ncc(C(F)(F)F)c(NCc3nccnc3N(C)S(C)(=O)=O)n2)cc1,-6.92% (active)
3,CN(C)C/C=C/C(=O)Nc1cc2c(Nc3ccc(F)c(Cl)c3)ncnc2cc1O[C@H]1CCOC1,12.2%
4,COc1cc(Nc2c(C#N)cnc3cc(OCCCN4CCN(C)CC4)c(OC)cc23)c(Cl)cc1Cl,38.1%
5,Cc1oc2c(C(=O)N/N=C\c3ccc(O)cc3O)c[nH]c2c1C,-0.347% (active)
6,COc1c(OCCCN2CCOCC2)ccc2c3n(c(=NC(=O)c4cnc(N)nc4)nc12)CCN3,-13.8% (active)
7,c1cn2cc(-c3ccc4cn[nH]c4c3)nc(Nc3ccc(N4CCOCC4)cc3)c2n1,65.1%
8,CN1CCN(CCOc2cc(OC3CCOCC3)c3c(Nc4c(Cl)ccc5c4OCO5)ncnc3c2)CC1,17.7%
9,O=C(Cc1ccc(-c2ccc(OCCN3CCOCC3)cc2)cn1)NCc1ccccc1,35.8%
10,COc1ccc(F)c(F)c1C(=O)c1cnc(NC2CCN(S(C)(=O)=O)CC2)nc1N,-3.94% (active)
11,CCOc1ccc(N=C(C)Nc2ccc(OCC)cc2)cc1,82.3%
12,C[C@@H]1COC(Nc2ccc3ncnc(Nc4ccc(OCc5nccs5)c(Cl)c4)c3c2)=N1,18.7%
13,CCCCCC(=O)OCc1ccc(Cl)c(Cl)c1,90.5%
14,C=CC(=O)Nc1cccc(Oc2nc(Nc3ccc(N4CCN(C)CC4)cc3)nc3ccsc23)c1,-89.6% (active)
15,C1=C\COCc2cc(ccc2OCCN2CCCC2)Nc2nccc(n2)-c2cccc(c2)COC/1,-29.2% (active)
16,FC(F)c1nc2ccccc2n1-c1nc(N2CCOCC2)nc(N2CCOCC2)n1,-26.2% (active)
17,Cc1cnc(Nc2ccc(OCCN3CCCC3)cc2)nc1Nc1cccc(S(=O)(=O)NC(C)(C)C)c1,-96.3% (active)

row,Structure (SMILES),growth
1,C=CC(=O)Nc1cc2c(Nc3ccc(F)c(Cl)c3)ncnc2cc1OCCCN1CCOCC1,-12.8% (active)
2,COc1cc2c(cc1OCCCN1Cc3ccc(OCCCCC(=O)N4CCC(CCN5CCCC5)CC4)cc3C1)N=C(N)C21CCCC1,93.7%
3,COc1cc(Nc2ncc(F)c(Nc3ccc4c(n3)N(COP(=O)(O)O)C(=O)C(C)(C)O4)n2)cc(OC)c1OC,-23.9% (active)
4,CNC(=O)c1cc(Oc2cccc3nc(Nc4ccc(Cl)c(F)c4)ccc23)ccn1,81.6%
5,C[C@@H](Oc1cc(C(=O)Nc2ccc(C(=O)N3CCN(C)CC3)cc2)nnc1N)c1c(Cl)ccc(F)c1Cl,48.4%
6,NC1(c2ccc(-c3nc4ccn5c(=O)[nH]nc5c4cc3-c3ccccc3)cc2)CCC1,28.6%
7,C=CC(=O)N1CCC[C@@H](n2nc(-c3ccc(Oc4ccccc4)cc3)c3c(N)ncnc32)C1,6.16% (active)
8,Cn1ccnc1C(=O)/C=C/c1ccc(CC(=O)Nc2ccc(C(F)(F)F)cc2)cc1,22.1%
9,CCNC(=O)Nc1nc2ccc(Oc3ccnc(C(=O)NC)c3)cc2s1,88.2%
10,O=C(Cn1cncn1)Nc1ccc(-c2nc3ccccc3s2)cc1,76.9%
11,Cc1ccc(NC(=O)Nc2ccc(Nc3ncnc4sc5c(c34)CCOC5)cc2)cc1Cl,78.6%
12,Cc1cc2c(F)c(Oc3ncnn4cc(OC[C@@H](C)OC(=O)[C@H](C)N)c(C)c34)ccc2[nH]1,36.3%
13,CC(C)(C)c1nc(-c2cccc(NS(=O)(=O)c3c(F)cccc3F)c2F)c(-c2ccnc(N)n2)s1,37.1%
14,COC(=O)Nc1nc2ccc(C(=O)c3ccc(N(C)C4COC4)cc3)cc2[nH]1,45.3%
15,CO[C@H]1C[C@@H]2CC[C@@H](C)[C@@](O)(O2)C(=O)C(=O)N2CCCC[C@H]2C(=O)O[C@H]([C@H](C)C[C@@H]2CC[C@@H](OC(=O)C(C)(CO)CO)[C@H](OC)C2)CC(=O)[C@H](C)/C=C(\C)[C@@H](O)[C@@H](OC)C(=O)[C@H](C)C[C@H](C)\C=C/C=C/C=C/1C,15.3%
16,CO[C@@H](C)Cn1c(=O)n(C)c2cnc3ccc(-c4cncc(C(C)(C)O)c4)cc3c21,-18.6% (active)
17,NC1=Nc2cc(OCCCN3Cc4ccccc4C3)c(OCC3CC3)cc2C12CCCC2,42.1%
